# Records with an inconclusive call do not appear. Active and inactive are the calls of the source. Calls follow the shape of the full dose curve.
# Experiment: Primary qHTS to identify inhibitors of SARS-CoV-2 cell entry (AID 1645846); also: nearly all actives have a fitted effect of over 45% in size
# Conditions: SARS-CoV-2 pseudovirus cell entry assay, luminescence; activity change, negative = inhibition: at 57.1 µM (top of the series) unless noted
# Summary of the method: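 Entry measured by luciferase signal 48 h after adding SARS-CoV-2-S pseudotyped MLV particles to HEK293-ACE2 cells preincubated 1 h with compounds. Normalisation: bald particles and spike particles.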
# Potency is read from the fitted curve at half-maximal effect.
SMILES,"activity change, negative = inhibition [%]",Potency
COCCN1CCN(Cc2ccc(-c3n[nH]c4c3C(=O)c3c(NC(=O)NN5CCOCC5)cccc3-4)cc2)CC1,-93.4,–
CC(C)(O)CNc1ncc(-c2ccnc(Nc3ccncc3)n2)c(CC2CC2)n1,–,10 µM (active)
CC(C)C[C@H](NC(=O)[C@H](Cc1ccccc1)NC(=O)OCc1ccccc1)C(=O)C=O,–,14.1 µM (active)
Cc1nc2ccc(-n3ncc(C(=O)c4cc5ccccc5[nH]4)c3N)cc2[nH]1,–,11.2 µM (active)
Cn1c(NC[C@@H](N)Cc2ccccc2)nc(-c2ccncc2)c(-c2ccc3ccccc3c2)c1=O,–,28.2 µM (active)

# From PubChem BioAssay (NCATS)
